Activation data for 25 compounds are collected here from PubChem BioAssay AID602247 (The Scripps Research Institute Molecular Screening Center, 2012).

In all, about 360,000 compounds went through this assay and about 80 (0.02%) were called active. For the sample, actives were picked, then their nearest neighbours and some compounds at random. Unmarked numbers belong to inactive results.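 The calls were made as follows: active = activation above the run cutoff, the mean activation of all test compounds plus 3 SD (cut at about 40% in these data); inactive = the rest.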

The test is described as follows: ATP EC20 calcium response enhancers, parental CHO-K1 – cell-based, Fluo-8 calcium fluorescence, full deck, 1536-well, counter-screen for M1 PAM project, primary screen (AID 602247).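 Also: peak over basal fluorescence ratio in a 140 s read after ATP addition.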 The settings on record: parental CHO-K1, ATP EC20, Fluo-8 calcium fluorescence; at 3 µM; hits give high values; 0% at ATP EC20, 100% at ATP max.
Turning to `Cc1ccc(NC(=O)NC(=O)N(C2CCCCC2)S(=O)(=O)c2ccccc2)cc1`, the activation is 15.3%.
For the compound `COc1ccccc1C(=O)N/C(=C/c1ccc2c(c1)OCO2)C(=O)Nc1cccc(C(=O)O)c1`, the activation is -17.7%.
As for `O=C(CN1CCN(C(=S)NC2CCCC2)CC1)Nc1ccc(Oc2ccccc2)cc1`, the activation was -1.33%.
For the compound `CCCCOc1ccc(C(=O)NCC(=O)OCC(=O)c2c(N)n(C)c(=O)n(C)c2=O)cc1`, the activation is -1.27%.
`CCC(=O)c1ccc(OCC(=O)N(CC)CC2COc3ccccc3O2)cc1` (stereo not given): the activation was 15.6%.
Then `O=C1c2ccncc2C(=O)N1C1CCCCC1`, with 15.5%.
Turning to `CCC1CCCCN1C(=S)Nc1ccc(SC(F)F)cc1` (stereo not given), the activation is 3.06%.
In the case of `CCCCN(C(=O)c1cccc(N2C(=O)c3ccccc3C2=O)c1)c1c(N)n(CCCC)c(=O)[nH]c1=O`, the activation is 11.7%.
Then `O=c1cc(CN2CCN(S(=O)(=O)/C=C/c3ccccc3)CC2)c2ccc(O)cc2o1`, with -3.7%; and `COc1ccc(NC(=O)c2sc(N3CCOCC3)nc2-c2ccccc2)c(OC)c1`, with 44.6% (active).
With `COC(C[C@@H](O)C[C@@H](O)[C@H](C)OCc1ccccc1)OC`, the activation is 17.1%.
With `CC(C)NC(=O)NC(=O)CSc1nnc(-c2ccccc2F)n1N`, the activation was 30%.
With `CCCN1CNC(=S)N(CCc2ccccc2)C1`, the activation was -4.97%.
Then `COc1ccc(S(=O)(=O)N2CCN(C(=O)c3cc(C)oc3C)CC2)cc1`, with 20.2%.
As for `CCC(C(=O)Nc1ccc(C(C)C)cc1)c1ccccc1` (stereo not given), the activation is 7.1%.
For `Cc1ccc(C)c2[nH]c(=O)c(CN(Cc3cccnc3)C(=S)NCc3ccco3)cc12`, the activation is -16.3%.
Consider `CSc1ccc(S(=O)(=O)NCC(=O)OCC(=O)NC2(C#N)CCCCC2)cc1[N+](=O)[O-]`, for which the activation was -4.9%.
Turning to `CCOC(=O)C1CCN(CCC(=O)Nc2cccc(C)c2)CC1`, the activation was -4.96%.
As for `CC1(C(=O)NS(=O)(=O)c2cccs2)CCN1C(=O)Cc1ccc(-c2ccccc2)cc1` (stereo not given), the activation was 13%.
Take `NC(=O)C1(Nc2ccc(-c3ccccc3)cc2)CCCC1`: the activation is 0.81%.
As to `COc1ccc(C(=O)N2CCC(C(=O)Nc3ccc(C)cc3)CC2)cc1`, the activation is 28.6%.
Then `CCn1c(SCC(=O)Nc2ccc(OC)c(OC)c2)nnc1-c1c[nH]c2ccccc12`, with 22.7%; and `COC(=O)c1cc(S(=O)(=O)NC2CCN(Cc3ccccc3)CC2)cn1C`, with 3.07%.
Then `COc1cc(C(=O)OC(C)C(=O)NCC2CCCCC2)cc(NC(=O)c2ccco2)c1OC` (stereo not given), with 7.38%; and `Cc1c(Br)c([N+](=O)[O-])nn1C(C)C(=O)Nc1nccs1` (stereo not given), with 3.45%.
